Bioassay records as filed in PubChem.
Compounds with a hit are over-represented: about 1.4% of the library has one in this group of screens.
Mtb MenB inh = M. tuberculosis MenB inhibitors, primary screen, biochemical, absorbance; MenB enzyme assay, absorbance read-out; inhibition, % (no concentration beside the values); AID 540299, 2011; 0.43% of 100,000 active; 1,4-dihydroxy-2-naphthoyl-CoA synthase (Mycobacterium tuberculosis (strain ATCC 25618 / …; in the data active means inhibition above about 21%, passing the limit was not always enough
PV pol inh = poliovirus RdRp elongation inhibitors, primary screen, biochemical, fluorescence polarization, total intensity | poliovirus polymerase elongation; active compounds read low | % elongation, % (compound at 16.7 µg/mL) | 0.66% of 150,000 active; in the data active means % elongation below about 90%
Target sequence (P03300 1749-2209 limits assumed): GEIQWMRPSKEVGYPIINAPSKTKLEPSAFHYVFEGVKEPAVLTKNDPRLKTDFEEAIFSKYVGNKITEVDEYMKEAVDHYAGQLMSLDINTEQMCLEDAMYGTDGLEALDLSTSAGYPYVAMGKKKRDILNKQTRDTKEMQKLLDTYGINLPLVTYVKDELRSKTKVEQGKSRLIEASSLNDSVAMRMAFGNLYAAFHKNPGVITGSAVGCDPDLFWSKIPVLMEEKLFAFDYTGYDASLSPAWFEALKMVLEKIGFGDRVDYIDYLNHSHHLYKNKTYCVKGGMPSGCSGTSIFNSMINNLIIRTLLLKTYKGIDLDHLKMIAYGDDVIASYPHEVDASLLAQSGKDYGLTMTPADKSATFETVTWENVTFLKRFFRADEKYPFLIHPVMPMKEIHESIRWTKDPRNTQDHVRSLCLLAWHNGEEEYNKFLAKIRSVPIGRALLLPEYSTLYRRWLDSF
AID504770 = growth inhibition of E. coli YBA685, primary screen, V. cholerae RctB inhibitors | E. coli YBA685 rctB-dependent plasmid, OD600 growth, 3 h; active compounds read low | z-score (concentration not given with the values) | 0.27% of 130,000 active; in the data active means z-score below about -2, passing the limit was not always enough
MbtI inh = MbtI salicylate synthase inhibitors, primary screen, biochemical, fluorescence intensity; P9WFX0; 0.89% of 100,000 active; inhibition, % (test concentration not listed); purified MbtI enzyme, fluorescence intensity read-out; in the data active means inhibition mostly above about 56%, no sharp cut-off; inactive means mostly below about 77%
Hits are given with their value; – = inactive; · = no result given.

SMILES | Mtb MenB inh | PV pol inh | AID504770 | MbtI inh
O=C(/C=c1\[nH]c(=O)/c(=C\c2ccsc2)s1)c1ccco1 | – | – | – | 98
CC(C(=O)N1CCCC1)N1CCN(c2ccc(F)cc2)CC1 (stereo not drawn) | 40.5 | – | – | –
CCN(CC)C(=O)COc1ccc2c(CC(=O)O)coc2c1 | – | – | -2.6 | –
O=C(O)C(C(=O)/C=C/c1ccccc1)=C1SCS1 | – | – | – | 89
Cc1ccc2c(c1)N(C(=O)CCC(=O)NC1CCCC1)CCO2 | – | – | – | –
Cc1ccsc1/C=N/n1cnc2scc(-c3cccs3)c2c1=O | – | – | – | –
O=C1N(CCOc2ccccc2)c2ccccc2C12OCCCO2 | – | – | – | –
CCNc1nc(NCC)n2c(SCC(=O)Nc3ccc(CC)cc3)nnc2n1 | – | – | – | 86.8
Cc1cc(C)c(C#N)c(SCC(=O)OC(C)C)n1 | – | – | – | –
ClCc1csc(Nc2ccccc2)n1 | · | – | – | –
Cc1ccccc1N1C(=O)C(O)C(O)C1=O (stereo not drawn) | · | · | – | –
CS(=O)(=O)c1ccc(F)cc1 | – | – | – | –
CC(=O)NC(=S)Nc1cccc(C)c1 | – | – | – | –
CCc1nc2ccccc2c(N)c1C | – | 90 | – | ·
CCC(C)N=Cc1c(O)n(-c2ccccc2)c(=O)[nH]c1=O (stereo not drawn) | – | – | – | 101.8
CSc1nnc(-c2ccccc2NC(=O)c2ccccc2)c(=O)[nH]1 | – | – | – | –
CNC(=O)c1sc(CN2C(=O)c3ccccc3S2(=O)=O)nc1C | – | 65 | – | 92
NNc1nc(-c2ccccc2)c2ccccc2n1 | · | · | – | ·
COc1ccc2c(CN3C(=O)NC4(CCc5ccccc54)C3=O)cc(=O)oc2c1 (stereo not drawn) | – | – | – | –
CC(C)Cn1cc(NC(=O)NCc2ccccn2)c2ccccc2c1=O | – | – | – | –
CCc1ccccc1NC(=O)Cc1noc2ccccc12 | – | – | – | –
CCCCC1CCC(CCCC(C)CCC(=O)O)CC1 (stereo not drawn) | · | 89 | · | ·
CCC(C)c1ccc(C2=Nn3c(nnc3C(C)C)SC2)cc1 (stereo not drawn) | – | 74 | – | –
O=C(CC(NC1CC1)C(=O)O)c1ccc(Cl)cc1 (stereo not drawn) | 34.8 | – | – | ·
O=c1oc2c(o1)=C(c1ccccc1)S(=O)(=O)C=2c1ccccc1 | – | – | – | 58
SMILES | Mtb MenB inh | PV pol inh | AID504770 | MbtI inh
O=C1Cc2ccccc2C(=O)N1Cc1ccc2c(c1)OCO2 | · | 75 | – | –
O=C1C(c2c(O)n(-c3cc(Cl)cc(Cl)c3)[nH]c2=O)=Nc2ccccc21 | – | – | – | 84
Cc1nnc(SCc2cccc(C(=O)c3ccccc3)c2)[nH]c1=O | – | – | – | 55
COc1ccc(C(=O)Nc2nccs2)cc1OC | – | – | – | –
CCOC(=O)c1c(NC(=O)c2noc3c2CC(C(C)(C)C)CC3)sc2c1CCCC2 (stereo not drawn) | · | 76.0 | · | ·
CC(C)CN(CC(C)C)c1nnc(N)s1 | · | · | – | –
Cc1c(C(=O)Nc2cccc(F)c2)sc2nc(-c3cc4ccccc4oc3=O)[nH]c(=O)c12 | · | 64.0 | · | ·
O=C1CCCc2nccc(-c3ccccc3)c21 | – | – | – | –
COc1ccc(-c2n[nH]c(=S)[nH]c2=O)cc1 | – | – | – | 77
FC(F)(F)c1cc(C(F)(F)F)n2[nH]c(=S)nc2n1 | – | – | – | 96
CNC(=O)Nc1ccccc1NC1=C(C(=O)OC)CSC1 | – | – | -2.2 | –
Cc1cc(C)nc(N2CCNCC2)n1 | – | – | – | –
CC(C)(C)C(=O)Nc1cc(C(F)(F)F)cc(C(F)(F)F)c1 | · | · | – | ·
COc1cc(/C=C\C(C)=N\O)ccc1OCc1ccccc1 | · | · | – | –
O=C(c1ccccc1)c1cn(Cc2cccc(F)c2)c2ccc(F)cc2c1=O | · | · | – | ·
CCN(CC)Cc1ccc(C(=O)OC)o1 | – | – | – | –
O=C(Nc1ccccc1)C(=S)NCc1ccco1 | – | – | – | –
CCc1nn2c(C(=O)NCc3ccccc3)cc(=O)nc2s1 | · | · | – | –
Cc1nc(Cc2nnc(SCC(=O)NCC34CC5CC(CC(C5)C3)C4)o2)cs1 | – | – | -2.85 | –
C=CCn1c(SCC(N)=O)nnc1-c1cccs1 | · | · | – | ·
COc1ccc2c(c1)CCc1c(C(=O)N3CCCCC3)noc1-2 | – | – | – | –
S=c1[nH]nc(-c2ccncc2)n1C1CC1 | – | · | – | 60
Clc1ccc(CSCc2cn3ccsc3n2)cc1 | – | – | – | –
O=C1CNC(=O)c2c(nc3n2CCC3)N1 | 34 | – | – | –
CNC(=O)c1c(C)nc(SCC(=O)OCC(=O)Nc2ccc(C)c(C)c2)c(C#N)c1-c1ccco1 | – | – | – | –
SMILES | Mtb MenB inh | PV pol inh | AID504770 | MbtI inh
CN(Cc1ccccc1)C(=O)COCc1cc(-c2ccco2)on1 | – | – | – | –
Cc1ccc(-c2nc(I)ccc2O)cc1 | 39 | – | – | –
Cc1ccc(C)c(SCC(=O)NC(C)C(c2ccccc2)N2CCOCC2)c1 (stereo not drawn) | · | 88 | – | –
CCOC(=O)c1c(NC(=O)c2cc(-c3ccc(OC)cc3)on2)sc(C)c1C | · | 84 | · | ·
CCOC(=O)CCN1C(=O)c2ccccc2C1=O | – | – | – | –
O=C(CC1Sc2ncnn2C1=O)Nc1ccc(Br)cc1 (stereo not drawn) | · | · | – | 99
CC(O)CNCc1ccc(-c2ccccc2)o1 (stereo not drawn) | – | – | – | –
CCOC(=O)CN1C(=O)COc2ccc(C)cc21 | – | – | – | –
N#C/C(=C(/O)CSc1n[nH]c(=O)[nH]c1=O)c1nc2ccccc2[nH]1 | – | – | – | 77
CC(=O)Oc1ccc(-c2ccc(C(=O)O)cc2)cc1C | · | – | – | –
Ic1ccc(Nc2nc3nonc3nc2N/N=C\c2ccco2)cc1 | 28.9 | – | – | –
CCN(CC)NC(=S)Nc1ccccc1 | – | – | – | –
CC(=O)N1CCN(C(=S)c2ccc(-c3cccc(Cl)c3Cl)o2)CC1 | – | – | – | 96
COc1ccc(-c2ccnc(SC)n2)cc1 | · | · | – | ·
CN(CC(=O)Nc1ccc(N2CCOCC2)cc1)Cn1nc(Nc2ccccc2F)sc1=S | – | – | – | 99
CCOC(=O)C1CCCC(C)N1 (stereo not drawn) | · | · | – | –
CNC(=O)c1sc(NCc2ccco2)nc1C | – | 77 | – | 98
Cc1ccnc2nc(C(=O)NN3C(=O)c4ccccc4C3=O)nn12 | – | – | – | –
CN(C)c1ccc(NC(=O)c2ccccn2)cc1 | – | – | – | –
Cc1cc(C)cc(OCCSc2nccn2C)c1 | – | – | – | –
CC1(C)Cc2ccccc2C(NN=C2CCCCC2)=N1 | – | – | – | –
NC(=S)c1ccccc1N | – | 55 | – | –
S=c1cc(-c2ccccc2)ss1 | – | 88.0 | – | 94.3
O=c1cc(-c2ccccc2)oc2ccccc12 | · | · | – | ·
CS(=O)(=O)Nc1ccc(Br)cc1 | – | – | – | ·
